Results on 8 molecules are retold here after PubChem BioAssay (NCI).

Some test systems named below: NCI-H23 lung; NCI-H226 lung; NCI-H322M lung; HOP-62 NSCLC; NCI-H460 lung; HOP-92 NSCLC; NCI-H522 lung; A549/ATCC NSCLC; 786-0 renal; COLO 205 colon; DU-145 prostate; K-562 leukemia; MALME-3M melanoma; MDA-MB-231 breast; RXF 393 renal; SF-268 CNS; SF-539 CNS; UACC-257 melanoma; M14 melanoma.
Experiment in all cases: NCI-60 one-dose screen, 48 h (100 = growth as untreated, 0 = no growth, -100 = all killed)
Holding throughout (conditions): 10 µM unless noted

About 83,000 compounds went through this panel and 20% of them were active in at least one assay; those are over-represented in the sample as a whole.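 Negative percent growth values reflect cell death: -40 means 40% of the cells present at the start died, and -100 means all died.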 A number with no mark means an inactive call. Calls of active or inactive are those of the source. The calls were made as follows: active = growth percent below 10; inactive = the rest.

Regarding `Cc1c(C)c(C)c([N+](=O)[O-])c([N+](=O)[O-])c1C`, the growth in the experiment with NCI-H23 lung was 107%; in the experiment on NCI-H226 lung it was 104%; in the experiment on NCI-H322M lung, 116%; with HOP-62 NSCLC it was 103%; in the experiment on NCI-H460 lung, 108%; in the experiment on HOP-92 NSCLC it was 69%. For the same molecule, the growth is 98.7% with NCI-H522 lung; 93.4% with A549/ATCC NSCLC; 93.6% with 786-0 renal; 115% in the experiment with COLO 205 colon; 92.2% in the experiment with DU-145 prostate; 119% in the experiment on K-562 leukemia. Also, the growth in the experiment on MALME-3M melanoma was 90.1%; in the experiment with MDA-MB-231 breast it was 79.3%; with RXF 393 renal, 107%; in the experiment on SF-268 CNS, 93%; with SF-539 CNS, 92%; in the experiment with UACC-257 melanoma it was 103%. In addition, the growth in the experiment on M14 melanoma was 104%.

Turning to `CC(C)N=C1CCCC1C(=S)SSC(=S)C1CCCC1=NC(C)C` (configuration not stated), the growth was 75.5% with NCI-H23 lung; 90.6% in the experiment on NCI-H226 lung; 86.7% in the experiment with NCI-H322M lung; 24.5% in the experiment on HOP-62 NSCLC; 47.5% in the experiment with NCI-H460 lung; 103% in the experiment on HOP-92 NSCLC. Moreover, the growth in the experiment with NCI-H522 lung is 8.07% (active); in the experiment with A549/ATCC NSCLC, 71.1%; in the experiment with 786-0 renal, 91.4%; in the experiment on COLO 205 colon, 88.8%; with DU-145 prostate it was 64.9%; in the experiment on K-562 leukemia it was 34.9%. In addition, the growth in the experiment on MALME-3M melanoma is 53.8%; in the experiment with MDA-MB-231 breast it was 76.9%; with RXF 393 renal it was 78.3%; with SF-268 CNS, 68.6%; in the experiment with SF-539 CNS, 83.4%; in the experiment on UACC-257 melanoma, 69.7%. Besides, the growth in the experiment on M14 melanoma is 64.4%.

For `Clc1ncnc2scc(C3COc4ccccc4O3)c12` (configuration not stated), the growth in the experiment with NCI-H23 lung was 95.9%; in the experiment with NCI-H226 lung, 75.3%; in the experiment with NCI-H322M lung it was 98.6%; in the experiment on HOP-62 NSCLC it was 105%; in the experiment on NCI-H460 lung, 106%; in the experiment with HOP-92 NSCLC it was 78.9%. The growth is 53.6% in the experiment on NCI-H522 lung; 95.5% in the experiment with A549/ATCC NSCLC; 104% in the experiment on 786-0 renal; 100% in the experiment with COLO 205 colon; 76.8% in the experiment with DU-145 prostate; 69.8% in the experiment with K-562 leukemia. Further, the growth was 58.7% with MALME-3M melanoma; 98.3% in the experiment with MDA-MB-231 breast; 99.6% with RXF 393 renal; 101% in the experiment with SF-268 CNS; 94.1% with SF-539 CNS; 93.2% in the experiment on UACC-257 melanoma. Further, the growth in the experiment with M14 melanoma is 88.4%.

For the molecule `O=C1C2=C(C(=O)c3c(O)ccc(O)c31)N(c1ccc(N3CCOCC3)nc1)Cc1ccccc1O2`, the growth with NCI-H23 lung is -33.8% (active); in the experiment on NCI-H226 lung, 0% (active); with NCI-H322M lung it was -14.6% (active); with HOP-62 NSCLC, -13% (active); with NCI-H460 lung, -32.6% (active); with HOP-92 NSCLC it was -66.1% (active). Besides, the growth was -47.3% (active) with NCI-H522 lung; -23.2% (active) in the experiment on A549/ATCC NSCLC; -83.7% (active) in the experiment with 786-0 renal; -67.5% (active) in the experiment with COLO 205 colon; -98% (active) in the experiment with DU-145 prostate; -17.5% (active) in the experiment with K-562 leukemia. The growth in the experiment on MALME-3M melanoma was -91.6% (active); with MDA-MB-231 breast it was -89.6% (active); in the experiment with RXF 393 renal, -92.1% (active); in the experiment with SF-268 CNS, -42.5% (active); with SF-539 CNS, -72.1% (active); in the experiment with UACC-257 melanoma, -92% (active). The growth with M14 melanoma was -89.3% (active).

Turning to `Fc1[nH]nc2ccc([C@@H]3Nc4ccc5[nH]ncc5c4[C@H]4C5CCC(C5)[C@@H]34)cc12` (some centres not stated), the growth in the experiment on NCI-H23 lung was 45.2%; in the experiment on NCI-H226 lung, 47.5%; in the experiment with NCI-H322M lung, 47.7%; with HOP-62 NSCLC, 37.6%; in the experiment with NCI-H460 lung, 11.5%; with HOP-92 NSCLC, 67.3%. Moreover, the growth in the experiment with NCI-H522 lung is 10.3%; with A549/ATCC NSCLC, 28%; in the experiment on 786-0 renal it was 51.9%; with COLO 205 colon, 9.22% (active); with DU-145 prostate it was 15.1%; with K-562 leukemia, 15.1%. The growth in the experiment with MALME-3M melanoma is 48.5%; with MDA-MB-231 breast it was 46.2%; in the experiment on RXF 393 renal, -6.05% (active); in the experiment with SF-268 CNS, 57.5%; in the experiment on SF-539 CNS it was -15.9% (active); in the experiment on UACC-257 melanoma it was 82.2%. Also, the growth in the experiment on M14 melanoma was 21.2%.

Regarding `COc1ccc(/C=C/C(=O)c2ccc(NC(=O)CSc3nnc(-c4ccc(OC)cc4)n3-c3ccccc3)cc2)cc1`, the growth in the experiment with NCI-H23 lung is 99.2%; with NCI-H226 lung it was 99.2%; in the experiment on NCI-H322M lung it was 103%; in the experiment on HOP-62 NSCLC it was 101%; with NCI-H460 lung, 107%; with HOP-92 NSCLC it was 106%. Also, the growth in the experiment with NCI-H522 lung is 91.4%; in the experiment with A549/ATCC NSCLC, 80.2%; with 786-0 renal, 102%; with COLO 205 colon, 107%; in the experiment with DU-145 prostate, 104%; in the experiment on K-562 leukemia, 78.1%. In addition, the growth is 96.8% with MALME-3M melanoma; 90.9% in the experiment with MDA-MB-231 breast; 108% in the experiment with RXF 393 renal; 101% in the experiment on SF-268 CNS; 100% in the experiment on SF-539 CNS; 91.9% in the experiment on UACC-257 melanoma. In the experiment on M14 melanoma, the growth was 92.7%.

Regarding `CC(=O)c1c(O)c(C)c(O)c2c1OC1=CC(=O)/C(=C(/C)N)C(=O)C12C` (configuration not stated), the growth in the experiment with NCI-H23 lung was 89.8%; with NCI-H226 lung it was 73.8%; with NCI-H322M lung it was 97.3%; in the experiment with HOP-62 NSCLC it was 94.9%; with NCI-H460 lung, 98.2%; with HOP-92 NSCLC it was 99.7%. In addition, the growth is 77.6% in the experiment with NCI-H522 lung; 83% in the experiment with A549/ATCC NSCLC; 98.3% in the experiment on 786-0 renal; 95.8% in the experiment on COLO 205 colon; 100% in the experiment with DU-145 prostate; 83% with K-562 leukemia. Moreover, the growth in the experiment with MALME-3M melanoma is 96.9%; with MDA-MB-231 breast it was 90.8%; with RXF 393 renal it was 92.2%; in the experiment on SF-268 CNS it was 95.2%; in the experiment on SF-539 CNS it was 99.7%; in the experiment on UACC-257 melanoma it was 100%. Moreover, the growth in the experiment on M14 melanoma was 93.6%.

On to `CNCCCNc1ccnc2cc(Cl)ccc12`, for which the growth is -50.4% (active) in the experiment on NCI-H23 lung; -17.6% (active) with NCI-H226 lung; -40.7% (active) with NCI-H322M lung; -27.1% (active) in the experiment with HOP-62 NSCLC; -28.2% (active) in the experiment with NCI-H460 lung; -17.9% (active) in the experiment on HOP-92 NSCLC. The growth was -62.3% (active) with NCI-H522 lung; 1.29% (active) in the experiment on A549/ATCC NSCLC; 3.83% (active) in the experiment with 786-0 renal; -88.9% (active) in the experiment on COLO 205 colon; -5.31% (active) with DU-145 prostate; 2.22% (active) in the experiment with K-562 leukemia. For the same molecule, the growth was -90.3% (active) in the experiment on MALME-3M melanoma; -33.8% (active) with MDA-MB-231 breast; -63.3% (active) in the experiment with RXF 393 renal; -29.5% (active) in the experiment with SF-268 CNS; -66.7% (active) in the experiment with SF-539 CNS; -87.5% (active) in the experiment on UACC-257 melanoma. Besides, the growth in the experiment on M14 melanoma was -32.6% (active).
